# Beta apoptosis = inhibitors of cytokine-induced beta cell apoptosis, primary screen, luminescence; AID 435005, 2010; INS-1E cytokine-induced death, ATP luminescence, 48 h; percent of positive-control rescue, neutral wells zero; protection from apoptosis, % (concentration not given with the values); 300,000 tested, 0.8% active;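 active means Every replicate reaches about 75%, or at least half do and their mean reaches it too, limit read from the data; inconclusive means At least half of replicates reach the limit but their mean does not; inactive means Under half of replicates reach the limit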;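 further: 0% = cytokine-treated negative control wells and 100% = positive control rescue; higher means more ATP so stronger rescue from cytokine killing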
# Mdm2 MdmX PPI = inhibitors of human Mdm2-MdmX association, primary screen, cell-based, luminescence, split luciferase, SaOS-2, uHTS. Protein Mdm4 (Homo sapiens) + E3 ubiquitin-protein ligase Mdm2 (Homo sapiens), …. SaOS-2 split-luciferase Mdm2/MdmX complementation. inhibition, % at 8 µM. 330,000 tested, 3% active;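 active means inhibition of at least 50% at 8 µM in the primary screen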
# MPTP block = mitochondrial permeability transition pore inhibitors, primary screen, biochemical, isolated mouse mitochondria, absorbance | Ca2+ swelling absorbance, 30 min | inhibition, % at 10 µM | 360,000 tested, 1.4% active;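 active means inhibition of 50% or more, scaled per plate between neutral and stimulator controls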;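 further: 0% = DMSO wells given calcium and 100% = 1 mM EGTA wells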
# CSC inhib = cancer stem cell viability inhibitors, primary screen, luminescence. cancer stem cell-like cells viability. inhibition, % at 7.5 µM. 300,000 tested, 1.1% active. AID 2717, 2010; in the data active means inhibition above about 75%; inconclusive means no clear call, values can overlap the other calls; tested in HMLE shEcad cells
# NR3A LBD binder = binders of NR3A ligand-binding domain, primary screen, biophysical, differential scanning fluorimetry, uHTS; NR3A LBD differential scanning fluorimetry, Tm shift; 0% = protein alone, 100% = glycine-bound protein; Tm shift relative to glycine control, % at 25 µM; AID 1259313, 2017; Glutamate receptor ionotropic, NMDA 3A (GRIN3A) ligand-binding domain; 340,000 tested, 2.5% active;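 active means melting temperature shift of at least 10% of the positive control shift, at one fixed dose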
# SKKanGAS inh = S. pyogenes SKKanGAS growth inhibitors in kanamycin, primary screen, streptokinase expression inhibitor project, SKKanGAS strain, BacTiter-Glo luminescence; 6 h; inhibition, % at 7.5 µM; 300,000 tested, 1.3% active;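 active means mean replicate score, as percent of positive control median, at least 50; inconclusive means mean below 50 but one replicate at or above 50; inactive means mean and every replicate below 50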;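 further: strain carries kanamycin resistance gene driven by streptokinase promoter and grows in 40 µg/ml kanamycin; loss of luminescence reflects streptokinase promoter inhibition or plain growth inhibition; 0% = median of DMSO wells and 100% = positive control at its reference dose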
# Mdm2 MdmX conf = Mdm2-MdmX complex disruptors, retested hits, confirmation, luminescence, single concentration; shares compounds with Mdm2 MdmX PPI; Mdm2-MdmX binding, luminescent assay; inhibition, % at 8 µM; 10,000 tested, 55% active; in the data active means inhibition above about 40%
# Full FLuc ctr = full-length luciferase signal inhibition, confirmation, counter-screen for Mdm2/MdmX interaction inhibitor project, cell-based, single concentration, SaOS-2. AID 504607, 2011. SaOS-2 full-length luciferase counterscreen, luminescence. shares compounds with Mdm2 MdmX PPI. inhibition, % at 8 µM. 6,200 tested, 77% active;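 active means mean inhibition at 8 µM reaching about 37%, which flags the compound as non-specific, limit read from the data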;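 further: p53-null SaOS-2 cells with luciferase driven by a doxycycline-inducible promoter; compound on cells about two nights before reading with doxycycline added after day one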
# Starred values were filed as active, the others as inactive; ? = inconclusive; · = no result shown. This is a sample that favours compounds with a hit; in the whole collection about 6.9% have one here.
SMILES,Beta apoptosis,Mdm2 MdmX PPI,MPTP block,CSC inhib,NR3A LBD binder,SKKanGAS inh,Mdm2 MdmX conf,Full FLuc ctr
CC1CCCCC12NC(=O)N(CC(=O)N1CCN(S(=O)(=O)c3ccc(Cl)s3)CC1)C2=O (centres undefined),·,·,-1,·,·,·,·,·
CC(C)COc1ccc(CNC(=S)N/N=C/c2ccc([N+](=O)[O-])cc2)cc1,1,3,-2,-4,2,-4,·,·
COc1ccc(NS(=O)(=O)c2cc(N)ccc2N2CCCC2)cc1,0,20,1,15,-2,·,·,·
CCOc1ccc(-n2c(=O)c3sccc3n(CC(=O)Nc3cccc(OC)c3)c2=O)cc1,-5,-3,1,-6,0,-1,·,·
COc1cc(C#Cc2c(-c3cncn3C)n(C)c3ccc(-c4ccc(OC)c(OC)c4)cc23)cc(OC)c1,13,52*,1,49,-7,·,23,·
O=c1[nH]nc(Sc2ncnc3sccc23)n1CCc1ccccc1,-6,85*,2,6,-1,4,43*,8
C#CCOCCOCCOCCNc1nc(N2CCN(C(=O)CCCCCCCCCCNC(=O)[C@H]([C@@H](C)CC)n3cc(CCCCCN)nn3)CC2)nc(N2CCN(C(=O)CCCCCCCCCCNC(=O)[C@H](CO)n3cc(CCCCCN)nn3)CC2)n1,56,90*,-4,3,28*,·,1,·
COc1ccc(/C=C2\CCCCC2=O)cc1,-4,-4,1,-9,1,-1,·,·
O=S1(=O)N=C(N(Cc2cccs2)c2ccc(O)cc2)c2ccccc21,5,28,-1,-3,0,2,·,·
Cc1c(C#N)c(NC(=O)CCl)n(Cc2cccs2)c1C,6,94*,1,-1,-1,1,76*,38*
OCc1nc2ccccc2n1Cc1ccc(Cl)cc1,1,15,1,-7,-1,2,·,·
Oc1c(Cl)cc(Cl)cc1/C=N/Nc1ncc(Br)cn1,86*,67*,-1,-2,-1,16,69*,23
N=c1c2c(ncn1CCCO)Oc1ccc3ccccc3c1C2c1ccccc1 (centres undefined),111*,58*,-4,15,-2,6,31,·
COc1ccc(NC(=O)C2Cc3c(-c4ccc(NC(C)=O)cc4)ccnc3O2)cc1OC (centres undefined),·,·,0,·,·,·,·,·
COc1cccc(CNC23CC4CC(CC(C4)C2)C3)c1OCc1ccccc1,26,52*,18,55,-2,0,43*,59*
CCCCOc1ccccc1NC(=O)Cn1c(-c2nonc2N)nc2ccccc21,59,90*,-1,61,-1,8,20,·
COc1ccccc1[C@@]1(C)ON(c2ccccc2C(F)(F)F)C1=O,-9,89*,1,58,2,·,80*,32
COc1cc(S(=O)(=O)Nc2ccccc2)ccc1N=Cc1c(C)[nH]n(-c2ccc(C)cc2)c1=O,17,67*,·,9,·,28,21,·
Cc1cc(Cn2nc(-c3ccccc3)cc2C(=O)NCc2cccs2)on1,5,-24,-1,-4,-16,-1,·,·
CCn1ccc(=N)cc1,-4,4,-2,-2,-2,6,·,·
O=C1NC[C@@H](c2ccccc2)OC(=O)[C@H](Cc2ccc(F)cc2)C/C=C\C[C@@H]1CC(=O)N(CCO)Cc1ccccc1,0,32,0,6,-1,·,·,·
C=C(C)C1Cc2c(C)nn(-c3nc(C)cc(C)n3)c2C1 (centres undefined),23,55*,-6,-20,1,56*,9,·
COc1ccc2c3n(nc2c1)CCN=C3c1cc(Cl)c(N)c(Cl)c1,16,65*,0,40,-2,·,62*,65*
COc1cc2c3nnc(-c4ccc(F)cc4)c-3cn(Cc3ccc(C)cc3)c2cc1OC,8,78*,11,-1,-1,2,72*,68*
C=CCc1cccc(/C=N/NC(=O)CCC(=O)Nc2ccc(C)cc2)c1O,90*,65*,2,9,14*,7,65*,52*
SMILES,Beta apoptosis,Mdm2 MdmX PPI,MPTP block,CSC inhib,NR3A LBD binder,SKKanGAS inh,Mdm2 MdmX conf,Full FLuc ctr
COc1ccc(C(=O)Nc2nc(-c3ccc([N+](=O)[O-])cc3)c(-c3ccccc3)s2)cc1,4,20,2,36,2,23,·,·
CC(=O)Nc1cc(-c2ccc(C(=O)N3CCOCC3)cc2)cn2c(-c3cccc(C(C)=O)c3)cnc12,·,·,-1,·,·,·,·,·
O=C(/C=C/c1ccc(Br)cc1)c1ccc(NC2=NCCCS2)cc1,36,101*,18,·,-7,11,39,77*
O=C(NCCc1ccc(F)cc1)c1cc(-c2ccncc2)nc2ccccc12,·,·,·,·,·,0,·,·
CC[N+]1=C(C)C(C)(C)c2cc(C)ccc21,101*,81*,3,?,0,-2,62*,28
Cc1cccc(NC(=O)c2sc(C)nc2C)c1,0,-12,-1,6,-2,-4,·,·
COc1cc(/C=C2\SC(=O)NC2=O)ccc1Oc1ccc([N+](=O)[O-])cc1[N+](=O)[O-],18,8,27,46,6,13,·,·
O=C(Nc1ccc(N2CCN(C(=O)c3ccco3)CC2)c(Cl)c1)c1cc2ccccc2o1,47,100*,-2,-7,-1,40,75*,51*
COc1ccc(N(Cc2cc3ccccc3[nH]c2=O)S(=O)(=O)c2ccc(OC)cc2)cc1,-5,35,0,47,-7,-1,·,·
CC(=O)c1cc(CN2CCN(C3CCCCC3)C(CCO)C2)cs1 (centres undefined),4,-12,2,-8,-1,1,·,·
O=C(NNC(=O)c1cc(-c2ccc(Cl)cc2Cl)nc2ccccc12)Nc1ccccc1,7,64*,3,-11,30*,74*,38,·
Cc1ccc(NS(=O)(=O)c2ccc(-c3cnc(C4CC4)o3)cc2)c(C)c1,21,77*,1,?,-7,3,56*,95*
O=C(NC1CCCCC1)C(c1ccccc1)n1c(=O)c(-c2ccco2)nc2ccccc21 (centres undefined),·,·,-1,·,·,·,·,·
COc1ccc(C2=NN(C(=O)COC(=O)c3ccc(S(C)(=O)=O)c([N+](=O)[O-])c3)C(c3ccco3)C2)cc1 (centres undefined),-11,98*,0,96*,-2,·,91*,52*
COc1ccc(/C=C2\CCC/C(=C\C=N\N(C)C)C2=O)cc1,-10,95*,-2,86*,0,6,51*,29

# Compound activity: PubChem, several laboratories
